Assay outcomes deposited in PubChem by National Center for Advancing Translational Sciences (NCATS).
This is a sample that favours compounds with a hit; in the whole collection about 3.7% have one here.
Tau ThT inhib = tau fibrillization inhibition (ThT binding) | recombinant tau K18 P301L, heparin-induced fibrillization, ThT fluorescence | AID 1460 | P10636 | Potency, µM (series often up to 57.4 µM), for the others: at the highest dose activity, negative = inhibition, actives largely listed as inhibitors | 2.1% of 270,000 active; note: % is set by controls: 0 for no effect and ±100 for the full control effect; nearly all actives have a fitted effect of over 55% in size
Target sequence (P10636 561-689 P618L limits assumed): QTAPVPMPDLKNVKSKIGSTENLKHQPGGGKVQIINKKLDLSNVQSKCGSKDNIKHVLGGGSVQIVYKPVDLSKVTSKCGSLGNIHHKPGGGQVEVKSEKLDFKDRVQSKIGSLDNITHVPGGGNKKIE
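Using a mix of unlabeled (15 uM) and Alexa 594-labeled (0.24 uM) tau K18 P301L, heparin-triggered fibrillization over 6 hr at 37 C was scored by ThT fluorescence.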
Tau fibril FP = inhibitors of human tau fibril formation | K18 P301L tau heparin fibrillization, Alexa594 FP, 6 h | Potency, µM (doses to about 57.7 µM), without a hit: at the top dose activity, negative = inhibition, hits mostly inhibitors | 0.39% of 280,000 active | AID 1468; note: % is set by controls: 0 for no effect and ±100 for the full control effect; nearly all actives have a fitted effect of over 55% in size
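FP of Alexa 594-tau after heparin (20 uM) induction. Substrate: human K18 P301L, 15 uM unlabeled, 0.24 uM labeled. Buffer 100 mM sodium acetate pH 7. 6 hr, 37 C.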
Tau fluor counter = counter-screen for tau fibril formation inhibitors; tau K18 P301L (four-repeat tau fragment) Alexa594 fluorescence, heparin fibrillization; 0.93% of 280,000 active; AID 1463; Potency, µM (highest dose often 57.7 µM), inactives show at the highest dose activity change, negative = decrease; note: % is set by controls: 0 for no effect and ±100 for the full control effect; nearly all actives have a fitted effect of over 55% in size
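Human K18 P301L tau (15 uM unlabeled plus 0.24 uM Alexa 594-labeled, final) in 100 mM sodium acetate pH 7 was mixed with compound and 20 uM heparin and incubated 6 hr at 37 C.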
HTT cytoprotect = protects HTT-Q103 PC12 cells, measured by ATP | Potency, µM (titrated, usually from 56.4 µM), without a hit: cytoprotection (ATP increase), actives largely listed as activators | PC12 HTT-Q103 induced, cytoprotection, ATP luminescence, 40 h | AID 1471 | 0.14% of 230,000 active; note: % of control where 0% means no effect; nearly all actives have a fitted effect of over 45% in size
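Compounds were screened for protection of PC12 cells against cell death after tebufenozide induction (100 nM final) of mutant Huntingtin exon 1 (Q103) fused to GFP.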
HTT aggregate = inhibitors of mutant huntingtin aggregate formation in PC12 cells; PC12 HttQ103-GFP aggregates, Acumen cytometry, 40 h; Potency, µM (highest dose often 46.1 µM), for the others: at the highest dose activity change, negative = inhibition, hits mostly inhibitors; 1.1% of 220,000 active; note: % is set by controls: 0 for no effect and ±100 for the full control effect; nearly all actives have a fitted effect of over 60% in size
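PC12 cells stably carrying ecdysone-inducible HTT exon 1 Q103–GFP were induced with tebufenozide (100 nM final) and treated with library compounds in titration. GFP aggregates in lysates were counted by laser scanning cytometry.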
* = called active by the depositor; [ ] = another dose, or the depositor's remark. Calls come from the whole dose curve; as a rule, active = well fitted curve in the direction sought with a large enough effect; inconclusive = small, poorly fitted or top-dose-only effect, or another doubt; inactive = no such curve, though single readings can be large; an effect the other way counts as inactive or inconclusive. Potency is the fitted concentration of half-maximal effect.

What do the screens show for `CC1CCN(S(=O)(=O)c2ccc3nc(NCc4ccc(F)cc4)ccc3c2)CC1`?
Tau ThT inhib: 0%; Tau fibril FP: inconclusive; Tau fluor counter: inconclusive

Results for Cn1c(N)c(C#N)c2c(c1=S)CSC(C)(C)C2 ?
Tau ThT inhib: inconclusive; Tau fibril FP: 2%; Tau fluor counter: -24%; HTT cytoprotect: 14%; HTT aggregate: 12%

How did CC1(C)CC(N2CCCC2)=CC(=[N+]2CCCC2)C1 do in these assays?
Tau ThT inhib: 3%; Tau fibril FP: 2%; Tau fluor counter: 5%; HTT cytoprotect: -5%[10 µM]; HTT aggregate: 13%

What do the screens show for `O=c1[nH][nH]c2c(N=Cc3ccccc3O)ccc(F)c12`?
Tau ThT inhib: 3.5µM*; Tau fibril FP: 7.9µM*; Tau fluor counter: 3.5µM*[quencher]; HTT cytoprotect: -9%[10 µM]; HTT aggregate: -8%[9.22 µM]

How did N#CC(C#N)=C1C=CC=CN1/C(=C\c1ccco1)C(=O)c1ccccc1 do in these assays?
Tau ThT inhib: 14µM*; Tau fibril FP: 20µM*; Tau fluor counter: inconclusive; HTT cytoprotect: inconclusive; HTT aggregate: 3.2µM*

What do the screens show for `COc1ccc(C2CC(=O)N3CN(c4ccccc4F)CSC3=C2C#N)cc1OC` (stereo unspecified)?
Tau ThT inhib: 28µM*; Tau fibril FP: inconclusive; Tau fluor counter: -24%; HTT cytoprotect: -15%; HTT aggregate: 1%

What do the screens show for `Cc1ccccc1C(=O)Nc1nnc(S(=O)(=O)N2CCCCCC2)s1`?
Tau ThT inhib: 14µM*; Tau fibril FP: -6%; Tau fluor counter: -29%

How did O=C(Nc1cccc(F)c1)N1CC[C@@]2(CCCNC2)C1 do in these assays?
HTT cytoprotect: -50%

How did COc1ccc(NS(=O)(=O)c2ccc3[nH]c4c(c3c2)CCCCC4)cc1 do in these assays?
Tau ThT inhib: inconclusive; Tau fibril FP: -11%; Tau fluor counter: 3.5µM*[quencher]

Results for COc1ccc2c(c1)OCC1=C2CCC2(C)C(=O)CC=C12 (stereo unspecified) ?
Tau ThT inhib: 20µM*; Tau fibril FP: inconclusive; Tau fluor counter: inconclusive; HTT cytoprotect: -21%; HTT aggregate: 19%

What do the screens show for `CCOc1ccc(NC(=O)CC2C(=O)N(c3ccccc3)C(=O)N2Cc2ccc3c(c2)OCO3)cc1` (stereo unspecified)?
Tau ThT inhib: 4%; Tau fibril FP: -2%; Tau fluor counter: -19%

What do the screens show for `CCOC(=O)c1c(N)sc2c(OCC)c(Br)ccc12`?
Tau ThT inhib: inconclusive; Tau fibril FP: -1%; Tau fluor counter: 25µM*[quencher]; HTT cytoprotect: inconclusive; HTT aggregate: -5%

Results for CC(/C=C1\SC(=S)N(NS(=O)(=O)c2ccccc2)C1=O)=C\c1ccccc1 ?
Tau ThT inhib: 10µM*; Tau fibril FP: inconclusive; Tau fluor counter: -29%; HTT cytoprotect: 23%[10 µM]; HTT aggregate: 23%[9.22 µM]

What do the screens show for `COc1c(OC(C)=O)ccc(/C=C/c2ccc3cccc(OCc4ccccc4)c3n2)c1[N+](=O)[O-]`?
Tau ThT inhib: inconclusive; Tau fibril FP: -1%; Tau fluor counter: inconclusive; HTT cytoprotect: -14%[10 µM]; HTT aggregate: inconclusive

What do the screens show for `Cc1ccc(S(=O)(=O)N2CCCCC2C(=O)N2CCN(C)CC2)cc1` (stereo unspecified)?
Tau ThT inhib: 16µM*; Tau fibril FP: inconclusive; Tau fluor counter: -21%; HTT cytoprotect: 21%; HTT aggregate: 8%

Results for COc1ccc(S(=O)(=O)NCc2ccc3c(c2)CCN3C(=O)c2ccccc2)cc1OC ?
Tau ThT inhib: -1%; Tau fibril FP: 0%; Tau fluor counter: -4%

What do the screens show for `O=C(Nc1ccc(N2CCCCC2)cc1)c1ccc2ccccc2n1`?
Tau ThT inhib: 13µM*; Tau fibril FP: 15%; Tau fluor counter: inconclusive; HTT cytoprotect: -118%; HTT aggregate: -30%

Results for Cc1cc(C)c2c(=O)[nH]c(SCc3ccc([N+](=O)[O-])cc3)nc2n1 ?
Tau ThT inhib: -12%; Tau fibril FP: -7%; Tau fluor counter: -16%; HTT cytoprotect: -18%; HTT aggregate: -8%

How did OC[C@@H]1O[C@@H](n2cnc3c(SCc4ccccc4)ncnc32)[C@@H](O)[C@H]1O do in these assays?
HTT cytoprotect: -23%[10 µM]

What do the screens show for `Nc1ccc(-c2cc(-c3cccc(N)c3)nc(-c3ccccc3)n2)cc1`?
Tau ThT inhib: inconclusive; Tau fibril FP: 1%; Tau fluor counter: 3.5µM*[quencher]; HTT aggregate: -20%

Results for Cc1cc(C(=O)N/N=C/c2cc([N+](=O)[O-])ccc2O)c2ccccc2n1 ?
Tau ThT inhib: inconclusive; Tau fibril FP: 7%; Tau fluor counter: 4%; HTT cytoprotect: 32%[10 µM]; HTT aggregate: 7.1µM*

Results for Cc1ccc(Cl)cc1Nc1nn2c(=O)c3ccc(C(=O)NCc4ccc(F)cc4)cc3nc2s1 ?
Tau ThT inhib: 1%; Tau fibril FP: -11%; Tau fluor counter: -1%

How did CC[n+]1c(C)sc2cc(C)ccc21 do in these assays?
Tau ThT inhib: inconclusive; Tau fibril FP: -11%; Tau fluor counter: -21%

Results for O=C(Nc1ccc(Cl)c(C(F)(F)F)c1)C(Cc1ccccc1)NS(=O)(=O)c1cccc2nsnc12 (stereo unspecified) ?
Tau ThT inhib: 19%; Tau fibril FP: inconclusive; Tau fluor counter: -27%

How did O=C(Nc1nnc(S(=O)(=O)N2CCCCC2)s1)c1ccc(F)cc1 do in these assays?
Tau ThT inhib: 4.5µM*; Tau fibril FP: 17%; Tau fluor counter: inconclusive

How did COc1ccc(N=C2C(=Nc3ccc(OC)cc3)N(c3ccc(OC)cc3)C(=S)N2C(=O)c2ccc(OC)cc2)cc1 do in these assays?
Tau ThT inhib: 28µM*; Tau fibril FP: -8%; Tau fluor counter: -24%; HTT cytoprotect: 19%[10 µM]; HTT aggregate: -12%

What do the screens show for `O=C(Nc1cccnc1)Nc1cc(Cl)cc(Cl)c1`?
Tau ThT inhib: inconclusive; Tau fibril FP: 25µM*; Tau fluor counter: inconclusive; HTT cytoprotect: -18%[10 µM]; HTT aggregate: -36%[9.22 µM]

What do the screens show for `C=C1[C@@H]2CC[C@H](C2)C1(C)C`?
HTT cytoprotect: -18%; HTT aggregate: -9%

Results for CCCN(c1ccc(OCC)cc1)c1ncnc2nc[nH]c12 ?
Tau ThT inhib: -13%; Tau fibril FP: 3%; Tau fluor counter: -4%; HTT cytoprotect: 6%[10 µM]; HTT aggregate: 11µM*

What do the screens show for `COc1cc(/C=C2\COC/C(=C\c3ccc(O)c(OC)c3)C2=O)ccc1O`?
Tau ThT inhib: 10µM*; Tau fibril FP: inconclusive; Tau fluor counter: inconclusive; HTT cytoprotect: -18%[10 µM]; HTT aggregate: 6%[9.22 µM]

How did CS(=O)(=O)c1ncc(Cl)c(C(=O)Nc2ccc(N3CCOCC3)cc2)n1 do in these assays?
Tau ThT inhib: 3.2µM*; Tau fibril FP: inconclusive; Tau fluor counter: inconclusive; HTT cytoprotect: -22%[10 µM]; HTT aggregate: 11µM*

How did COc1cccc(NC(=O)CCc2nnc3n(CC(C)C)c(=O)c4ccccc4n23)c1 do in these assays?
Tau ThT inhib: 1%; Tau fibril FP: -2%; Tau fluor counter: -7%
